# Data: the supplement of paper PMC6555819
# Key:
# Experiment in all cases: PBM binding z-score (relative to random genomic background probes); higher = stronger binding; sequences stand for … in GC…GCGATTGACAGCGTAGAATGAAGG
# [1] = tested on: FXR:RXRa (NR concentration 270 nM, RXRa partner concentration 90 nM)
# How it was run: (§1)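 For binding z-scores, the reference was random background probes on custom Agilent 4×180K protein-binding microarrays. These arrays were incubated 1 h with ligand-free nuclear receptor dimers in PBS pH 7.4, 2% milk, 0.02% Triton X-100, 1 mM DTT, 0.2 mg/mL BSA and 0.4 mg/ml salmon testes DNA. Fluorescence was scanned after antibody detection of each partner (one per run) and regression-normalized.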
# [2] = tested on: LXRa:RXRa (NR concentration 270 nM, RXRa partner concentration 90 nM)
# How it was run: as §1
# [3] = tested on: LXRa homodimer (NR concentration 270 nM)
# How it was run: as §1
# [4] = tested on: LXRb:RXRa (NR concentration 270 nM, RXRa partner concentration 90 nM)
# How it was run: as §1
# [5] = tested on: LXRb homodimer (NR concentration 270 nM)
# How it was run: as §1
# [6] = tested on: PPARa:RXRa (NR concentration 270 nM, RXRa partner concentration 90 nM)
# How it was run: as §1
# [7] = tested on: PPARg:RXRa (NR concentration 180 nM, RXRa partner concentration 90 nM)
# How it was run: as §1
# [8] = tested on: PPARg:RXRa 270nM:90nM, anti-RXR (NR concentration 270 nM, RXRa partner concentration 90 nM)
# How it was run: as §1
# [9] = tested on: PPARg:RXRa 30nM:10nM, anti-RXR (NR concentration 30 nM, RXRa partner concentration 10 nM)
# How it was run: as §1
# [10] = tested on: PPARg:RXRa 90nM:30nM, anti-RXR (NR concentration 90 nM, RXRa partner concentration 30 nM)
# How it was run: as §1
Sequence,PBM binding z-score [1],PBM binding z-score [2],PBM binding z-score [3],PBM binding z-score [4],PBM binding z-score [5],PBM binding z-score [6],PBM binding z-score [7],PBM binding z-score [8],PBM binding z-score [9],PBM binding z-score [10]
CAAGCTAGGTCAAAGGTCAAAGTCGAGCCAACCA,8.68,7.38,5.19,7.27,2.73,7.38,12.9,10.7,12,12
ATTTGTAGGTTAGGGTCATTCAGAAAGTAGGGAA,5.22,4.68,2.51,4.9,3.24,5.52,6.37,5.83,3.41,5.27
ACTCGGAGGACAAATGTCAGAGCTACGCCAGTGA,-0.155,-0.111,-0.289,-0.522,-0.374,0.306,1.34,1.99,0.613,1.36
CGTCAAAGTTCAAGGCAACGTAACAGAAAGCAGC,5.83,5.32,2.35,2.97,0.47,4.47,3.88,4.87,1.54,3.53
CCAACTAGGTCATTGACAGGACAGTGAATAGTAA,4.34,3.06,0.961,2.18,0.671,3.92,5.95,5.66,2.77,5.03
ATATGTACGTTAGGGTCATTCAGAAAGTAGGGAA,4.38,3.61,0.485,3.96,1.15,4.77,2.68,2.97,1.27,2.07
GCTGCTAGGTCATGTTGGTCAGCTAACGGGTACG,3.46,2.59,0.616,1.75,0.329,3.03,1.62,2.3,0.174,1.38
CTCGAAAGGTCGTGCTCAGGTGAGTATGCCAAAC,4.94,4.15,0.0245,3.2,-0.0304,4.79,2.57,3.95,1.25,2.67
ATGTGTAGGTTACATCCGGGTCATTCAGGCTATG,2.23,4.19,1.76,2.87,0.855,3.45,2.44,2.64,0.934,2.02
CTAACTAGGTCACCAGGACAGTGAAGAGGTTGGA,4.07,2.77,0.482,1.74,0.0977,5.34,9.24,7.69,5.34,7.49
CCTACTGGGCCAAAGGTCAGTGATTCCAATGCTC,2.78,2.95,1.1,3.34,-0.252,6.01,11.7,10.2,9.62,12.5
CTCGAAAGGTCGTGCTCAGGTGAGTACACCAAAC,5.63,3.63,0.149,3.14,0.685,4.94,3.11,4.4,1.61,2.91
CGTCCAAGGTCAGCAGGTCACTGAAAGCGACGTG,6.56,4.66,0.808,3.7,0.0267,5.5,5.54,5.5,1.58,4.01
ATCGAAAGGTCGAAGGTCAGTATACCCACCCGAA,5.6,4.68,1.05,4.53,0.966,5.61,6.96,6.43,3.83,5.97
TCTCGGAGGACACGAAAGGTCAGAACTCGACATC,2.77,3.63,3.3,3.19,0.189,3.29,1.1,2.1,2.51,2.07
CCTTACAGGTCAAGGTTATAGCACGGGTGGTACG,6.13,4.73,2.02,3.5,1.18,5.2,4.94,4.89,1.9,3.82
CGCCCAAGGTCAGCAGGTCAGTGAAAGCGACGTG,5.7,4.2,0.381,2.99,-0.0743,4.81,3.8,4.59,1.02,2.98
GCTGCTAGGTCAGGATGGTCAGCTAACGGGTACG,0.825,0.646,-0.251,0.268,-0.621,1.6,0.968,1.04,-0.242,0.479
CCTCGGAGGACAACCGGAGGTCAGAGCTGCCAGA,1.26,2.64,2.71,1.52,-0.532,1.78,0.316,0.642,-0.954,0.0511
CCGACTGGGGCAAAGGTTACCACACTCAGTACGA,1.86,1.89,0.137,2.27,-0.702,5.83,10.7,8.79,8.43,9.24
TAGCCTAGGACATGCGGGCCAGTATAGTGTCGGC,-0.531,-0.882,-1.1,-1.16,-1.2,-0.741,0.232,-0.867,-0.747,-0.931
CAACCTAGGTCACCGGAAGGTCAAAGTCCGCATG,7.05,6.32,5.53,5.93,1.49,5.6,6.23,6.31,3.11,5.38
ATATGTAGGCTAGGGTCATTCAGAAAGTAGGGAA,3.72,3.09,0.43,3.94,0.611,5.08,5.38,4.76,3.09,4.24
